CD11b adhes inh: CD11b/CD18-fibrinogen binding inhibition; P05107+P11215; K562 CD11b/CD18 adhesion to fibrinogen, ATPlite luminescence; Mn2+ added to activate the integrin; inhibition, % at 10 µM; actives 0.54% (n = 93,000); AID 1497;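 active = primary inhibition of 50% or more at 10 µM, then 40% or more on retest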
Target sequence (P05107 whole entry, looked up, other chains not shown): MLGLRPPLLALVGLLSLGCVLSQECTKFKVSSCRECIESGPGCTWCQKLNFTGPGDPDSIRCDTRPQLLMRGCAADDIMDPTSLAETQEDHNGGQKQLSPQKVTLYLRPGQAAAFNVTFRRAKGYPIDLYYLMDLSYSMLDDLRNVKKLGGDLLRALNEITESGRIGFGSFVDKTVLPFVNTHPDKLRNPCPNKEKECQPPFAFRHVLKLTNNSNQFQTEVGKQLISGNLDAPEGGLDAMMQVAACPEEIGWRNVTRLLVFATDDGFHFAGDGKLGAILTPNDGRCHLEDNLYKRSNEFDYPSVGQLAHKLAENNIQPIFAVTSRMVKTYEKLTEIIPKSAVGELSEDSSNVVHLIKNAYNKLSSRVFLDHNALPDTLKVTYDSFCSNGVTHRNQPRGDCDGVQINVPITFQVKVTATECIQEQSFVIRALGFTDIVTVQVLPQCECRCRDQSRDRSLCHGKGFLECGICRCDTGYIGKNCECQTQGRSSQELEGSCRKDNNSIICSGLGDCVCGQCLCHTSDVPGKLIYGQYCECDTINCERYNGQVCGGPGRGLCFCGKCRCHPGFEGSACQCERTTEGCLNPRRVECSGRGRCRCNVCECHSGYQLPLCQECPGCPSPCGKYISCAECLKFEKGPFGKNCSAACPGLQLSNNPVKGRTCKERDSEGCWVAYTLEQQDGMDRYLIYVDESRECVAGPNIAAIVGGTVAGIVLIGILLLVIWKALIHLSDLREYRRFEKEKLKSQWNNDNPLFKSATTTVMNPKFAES
Mac1 fbg enh: increases human CD11b/CD18 adhesion to fibrinogen. P05107+P11215. actives 0.07% (n = 93,000). activation, % at 10 µM. K562 CD11b/CD18 adhesion to fibrinogen, ATPlite luminescence;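 active = 10 µM primary screen giving 50% or more activity, confirmed by 40% or more on retest at that dose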
MMP13 inh: inhibitors of human MMP13; MMP-13 fTHP FRET cleavage, Mca fluorescence; actives 0.07% (n = 65,000); inhibition, % at 4 µM; P45452;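 active = inhibition above the mean of compound-free control plate wells plus 3 SD, cut at about 14% in these data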
FAK inh: inhibitors of human focal adhesion kinase | Q05397 | biochemical FAK kinase activity assay | inhibition, %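 (tested at 7 µM)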 | actives 0.84% (n = 97,000) | AID 727; in the data active = inhibition above about 19%
Hits are given with their value; n = inactive; x = no result given. In the library only some 1.1% were active in any assay of this set; here they are far more common.

SMILES	CD11b adhes inh	Mac1 fbg enh	MMP13 inh	FAK inh
Cc1n[nH]c(C)c1Sc1ccccc1N=Cc1cc(Cl)cc([N+](=O)[O-])c1O	57	n	x	n
O=C(NCc1cccs1)c1ccc([N+](=O)[O-])cc1	x	n	x	x
Cc1nnc2sc(-c3ccc(NC(=O)c4ccc(-c5ccc(Br)cc5)o4)cc3)nn12	x	x	n	21
CCN(CC)Cc1cc(CC(C(N)=O)C(N)=O)ccc1OC	n	n	n	n
O=S1(=O)N=C(Nc2ccc(N3CCOCC3)cc2)c2ccccc21	x	x	n	n
CCn1c(SCC(=O)c2ccc3c(c2)Cc2ccccc2-3)nnc1-c1ccc(N)cc1	n	92	x	n
Cc1nnc(NC(=O)CSc2nc3ccccc3o2)s1	x	x	x	n
CCOCCCNC(=O)C1c2ccccc2C(=O)N2CCc3ccccc3C12 (stereo not drawn)	n	n	n	n
CCOc1ccc(-c2nnc3sc(COc4ccc(C)cc4)nn23)cc1	n	n	n	n
CCNC(=S)NNC(=O)c1cc(-c2cccc(C)c2)nc2ccccc12	60	n	x	n
O=C(Oc1ccc(-c2cnc3ccccc3n2)cc1)c1cccc([N+](=O)[O-])c1	n	n	x	n
CCOC(=O)c1c(-c2ccccc2)oc2cc(CN(C)C)c(O)c(CN(C)C)c12	x	x	x	n
CC(CN1CCN(C)CC1)OC(=O)c1ccccc1Cl (stereo not drawn)	n	n	n	x
Cc1ccccc1Nc1cc2ccccc2c(=O)[nH]1	n	n	n	x
O=C(Cn1cnc2c(cnn2-c2ccccc2)c1=O)N1CCCc2ccccc21	n	n	n	n
CC(=O)NC(=S)Nc1ccc(NC(=O)COc2ccc(Cl)cc2Cl)cc1	n	53	x	n
Clc1ccccc1Sc1cnc2ccccc2n1	n	n	x	n
Cc1ccccc1-c1noc(-c2ccc(O)cc2)n1	74	n	n	n
Cc1ccc(-c2nc(-c3ccccn3)no2)cc1Cl	71	n	n	n
c1ccc(-n2ncc3c(NCc4cccnc4)ncnc32)cc1	n	n	n	n
Cc1nc(NS(=O)(=O)c2ccc(Br)cc2)c2c3c(sc2n1)CCC3	93	n	x	n
O=C(COc1ccc(Cl)cc1Cl)Nc1ccccn1	99	n	n	n
O=C(CN1CCN(C2CCCCC2)CC1)NCCC1=CCCCC1	x	x	n	n
Cc1nc(CN2CCN(C(=O)c3ccc(Br)cc3)CC2)cs1	n	n	n	n
O=C(COc1ccc(Cl)cc1Cl)NC(=O)N1CCCCC1	n	n	14	n
SMILES	CD11b adhes inh	Mac1 fbg enh	MMP13 inh	FAK inh
Clc1ccc(-c2noc(CSc3nnc(Cc4cccs4)n3-c3ccccc3)n2)cc1	69	n	x	n
Cc1ccc(CNC(=O)c2nc3nc(C)cc(C)n3n2)cc1	n	n	x	n
Cc1ccc(C(=O)OCc2cn3ccccc3n2)cc1	n	n	n	x
CCC(NC(=O)Nc1nnc(C(F)(F)F)s1)(C(F)(F)F)C(F)(F)F	107	n	n	n
O=C(CSc1nnc(-c2ccccc2O)o1)Oc1ccc(OCc2ccccc2)cc1	n	n	n	n
CC(=O)OC(Cn1ccnc1)c1ccccc1 (stereo not drawn)	n	n	n	n
O=S(=O)(Nc1ncnc2sc3c(c12)CCC3)c1ccc(Cl)s1	87	n	n	n
NC(=O)C[C@@H]1N[C@]2(C(=O)Nc3ccccc32)[C@@H]2C(=O)N(c3cc(C(F)(F)F)ccc3Cl)C(=O)[C@H]12	n	n	n	n
Cc1[nH]c2ccccc2c1/C=C(\C#N)S(=O)(=O)c1ccccc1	n	n	x	n
O=C(/C=C/Nc1cccc(O)c1)c1ccccc1	69	n	n	x
COC(=O)c1sc(S(=O)(=O)Nc2ccc(Br)cc2)c(C(=O)OC)c1C	91	n	x	x
Cc1ccc(Cl)cc1NC(=O)CC(O)(C(F)(F)F)C(F)(F)F	98	n	n	n
O=C(/C=C/c1cccnc1)c1ccc(NC(=O)c2cccc(Br)c2)cc1	n	72	x	n
CSc1ccccc1NC(=O)COc1ccc(Cl)cc1Cl	n	n	x	x
COc1ccc(C(=O)NCC(=O)OCc2cccc(Br)c2)cc1	x	x	x	n
CC(=O)[C@@H]1[C@@H]2C(=O)N(c3ccc(F)c(Cl)c3)C(=O)[C@@H]2C2c3ccccc3C=CN21 (stereo partly drawn)	x	x	n	x
O=C(COC(=O)COc1ccccc1[N+](=O)[O-])Nc1ccc(S(=O)(=O)N2CCCCC2)cc1	50	n	x	n
N#C/C(=C\c1ccc(O)c(O)c1)S(=O)(=O)c1ccccc1	82	n	n	n
C/C(N)=C(/C#N)C(=O)COC(=O)c1cc(-c2ccc(Br)cc2)nc2ccccc12	n	n	x	x
Cc1ccc(-c2nc(-c3ccccn3)no2)cc1	91	n	n	n
Cc1ccccc1-c1noc(-c2ccc(Cl)cc2)n1	x	x	x	n
CCc1ccc(-c2cc(C(F)(F)F)n3nc(C(=O)Nc4cnn(Cc5ccc(C)cc5)c4)cc3n2)s1	n	n	x	n
c1ccc(NCc2cccnc2)cc1	n	n	x	n

High-throughput results: PubChem BioAssay, several laboratories
